# The OligoGym collection
# Target: XKR5
# Experiment: pooled miR-30 sensor sort-seq; sequence = guide strand
# Details: shRNA
# Also: reference of the scale not given here.
row,Sequence,sensor-assay potency score (higher = more potent)
1,TTAGTTATTACAAGCACACAGG,-0.438
2,TAGTGTCTCACATTGAATGGAA,-0.0169
3,TAATATTGTACCCTAATCCAAA,-1.28
4,TAGCAGACAATTTTGACTGGAA,0.477
5,TATCTGTGAAGTCTGAGGCTAG,0.0293
6,TGATCTTAGACACATTTCCTGT,-0.718

# Target: XKRX
# Experiment: as above
# Details: shRNA
row,Sequence,sensor-assay potency score (higher = more potent)
1,TAGCACAACTCTACCCAGGGGA,0.12
2,TAAGTTTCACTATTCTTTCGAT,0.293
3,TCTATTAGCATCTTCTTTCGGG,0.547
4,TAAATGGAAAAGTAAATCGGGG,-0.48
5,TTCTCTACCAACCTCACACTAT,-0.943
6,AATACCATTAGCACAACTCTAC,-0.637
7,TAGTCATCGTACTTGATCTGGA,0.135
8,TAAACTCTGTCCATTGTCGAGG,-0.536
9,TAGTCTACTACATTATGGGTGA,-0.472
10,TTCAGTAACACTTTCACTCCAA,0.565
11,TTATCTTTGGCTAGATCTCTGT,-0.472
12,TAACAGAGAGCTAATCTGCTTG,0.29

# Target: YAP1
# Experiment: as above
# Details: shRNA
row,Sequence,sensor-assay potency score (higher = more potent)
1,TAAAGTATCTTGCTGGACGTTT,-0.0595
2,TTAAGAAGTATCTCTGACCAGA,0.035
3,TACATTAACAGCAGCAATGGAC,-0.672
4,TGTTGTTGTCTGATCGATGTGA,0.751
5,TTAGCCTGAAAACTGCAACTGG,-0.22
6,TTAAGGAAAGGATCTGAGCTAT,-0.559
7,TTGGTTGATAGTATCACCTGTA,0.588
8,TTTGGTTGATAGTATCACCTGT,0.841
9,TGCTGTGACATGAAGCATCTGA,0.636
10,ATCTTTTTCTGTATTAGCCTGA,0.428
11,TTGAACAAACTAAATGCTGTGA,0.444
12,TGTTGAACAAACTAAATGCTGT,0.164

# Target: YARS
# Experiment: as above
# Details: shRNA
row,Sequence,sensor-assay potency score (higher = more potent)
1,TTGAATAGCCAAGTGCAGGGAG,0.352
2,ATCTTCTCTACATACAGGCTGT,-0.695
3,TTTTAAATACTCTTCATCCAAA,-1.12
4,TAGTGTGTACTCTTTGCTGAGC,-0.796
5,TACACATCTAGTGTGTACTCTT,-0.195
6,TATAGAAGCACACAGAAGCATG,-1.29
7,TTCTCGAAGACTTTCTTCTTGG,-0.635
8,TTCTCATAGTAACTGACTCGGA,-0.794
9,TTTTGCTGCCTGTTAATCCTGG,-0.733
10,TCGTAGGATCACAAACTCGGAC,-0.717
